# Results from the supplement of paper PMC7724964.
# T1: DYNLL2 1-89 Dynein_light (domain begin residue: 1, domain end residue: 89), Q96FJ2
# T1 chain: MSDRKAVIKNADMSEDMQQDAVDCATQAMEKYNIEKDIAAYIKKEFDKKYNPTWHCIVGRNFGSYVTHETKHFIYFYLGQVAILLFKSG
# T2: ESRRG 219-458 Hormone_recep (domain begin residue: 219, domain end residue: 458), P62508
# T2 chain: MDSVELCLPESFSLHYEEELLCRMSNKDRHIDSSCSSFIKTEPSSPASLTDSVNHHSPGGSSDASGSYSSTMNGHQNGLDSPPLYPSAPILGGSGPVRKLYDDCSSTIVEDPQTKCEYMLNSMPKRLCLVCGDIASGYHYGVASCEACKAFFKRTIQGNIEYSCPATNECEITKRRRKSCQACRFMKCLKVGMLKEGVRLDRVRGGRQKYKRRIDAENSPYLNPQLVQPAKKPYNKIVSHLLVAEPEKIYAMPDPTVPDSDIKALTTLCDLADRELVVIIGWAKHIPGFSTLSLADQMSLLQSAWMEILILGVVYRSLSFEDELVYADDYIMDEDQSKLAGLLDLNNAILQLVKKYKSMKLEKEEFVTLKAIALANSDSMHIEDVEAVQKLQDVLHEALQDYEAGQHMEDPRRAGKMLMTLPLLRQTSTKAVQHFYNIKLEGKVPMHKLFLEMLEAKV
# T3: EEF1A2 240-332 GTP_EFTU_D2 (domain begin residue: 240, domain end residue: 332), Q05639
# T3 chain: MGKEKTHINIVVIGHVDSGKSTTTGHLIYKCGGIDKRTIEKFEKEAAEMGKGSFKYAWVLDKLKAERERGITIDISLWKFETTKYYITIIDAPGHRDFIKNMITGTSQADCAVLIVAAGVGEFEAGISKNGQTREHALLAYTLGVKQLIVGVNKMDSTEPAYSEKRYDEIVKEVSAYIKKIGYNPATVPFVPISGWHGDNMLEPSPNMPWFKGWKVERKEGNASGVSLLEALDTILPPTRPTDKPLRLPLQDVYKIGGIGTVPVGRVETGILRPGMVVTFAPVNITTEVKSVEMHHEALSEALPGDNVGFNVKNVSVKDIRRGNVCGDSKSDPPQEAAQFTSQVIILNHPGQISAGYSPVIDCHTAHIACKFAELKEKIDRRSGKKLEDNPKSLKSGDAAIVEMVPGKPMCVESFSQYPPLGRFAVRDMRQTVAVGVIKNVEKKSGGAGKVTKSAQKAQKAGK
# T4: FKBP3 109-224 FKBP_C (domain begin residue: 109, domain end residue: 224), Q00688
# T4 chain: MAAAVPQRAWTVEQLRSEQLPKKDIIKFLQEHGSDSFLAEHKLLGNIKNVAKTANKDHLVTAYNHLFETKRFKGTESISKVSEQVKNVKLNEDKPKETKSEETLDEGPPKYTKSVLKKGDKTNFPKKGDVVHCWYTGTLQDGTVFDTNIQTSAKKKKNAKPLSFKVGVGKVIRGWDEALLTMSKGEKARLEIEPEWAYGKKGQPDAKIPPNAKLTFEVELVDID
# T5: EVL 1-130 WH1 (domain begin residue: 1, domain end residue: 130), Q9UI08
# T5 chain: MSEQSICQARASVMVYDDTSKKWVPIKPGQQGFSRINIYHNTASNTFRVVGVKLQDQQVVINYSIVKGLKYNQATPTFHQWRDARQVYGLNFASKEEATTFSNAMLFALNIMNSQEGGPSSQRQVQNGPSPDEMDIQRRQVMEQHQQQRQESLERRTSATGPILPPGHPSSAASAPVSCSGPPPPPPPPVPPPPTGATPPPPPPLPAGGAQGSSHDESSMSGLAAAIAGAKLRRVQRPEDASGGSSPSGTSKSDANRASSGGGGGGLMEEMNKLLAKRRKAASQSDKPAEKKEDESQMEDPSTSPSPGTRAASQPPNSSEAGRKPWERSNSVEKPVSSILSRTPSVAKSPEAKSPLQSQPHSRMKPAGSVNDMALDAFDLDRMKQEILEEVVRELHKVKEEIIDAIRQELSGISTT
# T6: ENAH 9-116 WH1 (domain begin residue: 9, domain end residue: 116), Q8N8S7
# T6 chain: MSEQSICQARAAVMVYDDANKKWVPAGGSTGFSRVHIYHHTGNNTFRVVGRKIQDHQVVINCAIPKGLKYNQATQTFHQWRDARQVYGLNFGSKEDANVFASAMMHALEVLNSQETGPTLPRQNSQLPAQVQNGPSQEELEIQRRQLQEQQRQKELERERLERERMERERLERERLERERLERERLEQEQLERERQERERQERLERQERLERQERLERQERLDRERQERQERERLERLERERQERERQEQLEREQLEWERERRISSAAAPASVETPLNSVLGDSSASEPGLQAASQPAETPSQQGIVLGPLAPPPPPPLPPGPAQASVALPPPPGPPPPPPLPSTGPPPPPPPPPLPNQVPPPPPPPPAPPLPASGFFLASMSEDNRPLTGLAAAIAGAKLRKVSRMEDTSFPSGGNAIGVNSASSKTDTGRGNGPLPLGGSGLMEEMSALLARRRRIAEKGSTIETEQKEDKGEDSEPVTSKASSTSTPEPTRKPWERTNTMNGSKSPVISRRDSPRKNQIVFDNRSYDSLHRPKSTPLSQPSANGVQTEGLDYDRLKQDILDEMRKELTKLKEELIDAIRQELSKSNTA
# T7: ESRRA 179-423 Hormone_recep (domain begin residue: 179, domain end residue: 423), P11474
# T7 chain: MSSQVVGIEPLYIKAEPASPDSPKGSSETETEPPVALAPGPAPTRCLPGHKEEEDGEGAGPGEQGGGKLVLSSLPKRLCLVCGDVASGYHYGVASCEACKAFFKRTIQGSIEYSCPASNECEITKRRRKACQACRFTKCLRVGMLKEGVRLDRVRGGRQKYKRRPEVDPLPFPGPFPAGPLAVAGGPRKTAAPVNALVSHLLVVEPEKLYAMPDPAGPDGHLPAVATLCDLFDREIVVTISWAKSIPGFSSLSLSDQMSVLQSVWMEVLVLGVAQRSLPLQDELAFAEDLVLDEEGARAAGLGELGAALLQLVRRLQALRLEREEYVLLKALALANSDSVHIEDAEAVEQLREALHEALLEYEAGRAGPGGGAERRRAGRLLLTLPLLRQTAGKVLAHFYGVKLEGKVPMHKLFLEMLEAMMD
# What was measured:
# Assay in all cases: phage ELISA signal ratio (GST-PRM binding over GST background); higher = stronger binding of peptide-phage to the PRM
# [1] = molecular target: EIF2S1 9-93 S1 (domain begin residue: 9, domain end residue: 93), P05198
# How it was run: (§1)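 Each value is the phage ELISA signal on the glutathione S-transferase (GST)-domain fusion divided by the signal on GST alone. Human peptide recognition domains were expressed in 96-well plates, fused to the C-terminus of GST, and selected against an M13 phage library carrying randomized, cysteine-free, glycine-flanked hexadecapeptides on the gene-8 major coat protein. After five selection rounds, approximately 48 individual clones from rounds 4 and 5 were tested by phage ELISA, and positive clones were sequenced.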
# [2] = molecular target: T1, DYNLL2 1-89 Dynein_light (domain begin …
# How it was run: as §1
# [3] = molecular target: EGFR 334-495 Recep_L_domain (domain begin residue: 334, domain end residue: 495), P00533
# How it was run: as §1
# [4] = molecular target: T2, ESRRG 219-458 Hormone_recep (domain …
# How it was run: as §1
# [5] = molecular target: PCMT1 1-227 PCMT (domain begin residue: 1, domain end residue: 227), P22061
# How it was run: as §1
# [6] = molecular target: T3, EEF1A2 240-332 GTP_EFTU_D2 (domain …
# How it was run: as §1
# [7] = molecular target: T4, FKBP3 109-224 FKBP_C (domain begin …
# How it was run: as §1
# [8] = molecular target: PABPC1 96-174 RRM_1 (domain begin residue: 96, domain end residue: 174)
# How it was run: as §1
# [9] = molecular target: T5, EVL 1-130 WH1 (domain begin residue: 1, …
# How it was run: as §1
# [10] = molecular target: T6, ENAH 9-116 WH1 (domain begin residue: …
# How it was run: as §1
# [11] = molecular target: T7, ESRRA 179-423 Hormone_recep (domain …
# How it was run: as §1
# [12] = molecular target: EIF4E 2-217 IF4E (domain begin residue: 2, domain end residue: 217), P06730
# How it was run: as §1
# EIF2S1 9-93 S1 (domain begin residue: 9, domain end residue: 93), P05198, sequence (P05198 whole entry, the tested form may be a part): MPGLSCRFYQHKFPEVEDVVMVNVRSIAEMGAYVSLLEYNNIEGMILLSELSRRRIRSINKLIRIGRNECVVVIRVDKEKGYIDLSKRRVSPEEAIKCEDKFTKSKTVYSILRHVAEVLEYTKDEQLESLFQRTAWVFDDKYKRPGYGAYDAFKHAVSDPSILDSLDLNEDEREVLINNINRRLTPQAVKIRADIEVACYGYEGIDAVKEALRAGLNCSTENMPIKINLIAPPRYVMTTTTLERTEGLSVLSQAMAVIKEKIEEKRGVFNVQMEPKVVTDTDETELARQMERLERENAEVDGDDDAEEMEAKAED
# EIF4E 2-217 IF4E (domain begin residue: 2, domain end residue: 217), P06730, sequence (P06730 whole entry): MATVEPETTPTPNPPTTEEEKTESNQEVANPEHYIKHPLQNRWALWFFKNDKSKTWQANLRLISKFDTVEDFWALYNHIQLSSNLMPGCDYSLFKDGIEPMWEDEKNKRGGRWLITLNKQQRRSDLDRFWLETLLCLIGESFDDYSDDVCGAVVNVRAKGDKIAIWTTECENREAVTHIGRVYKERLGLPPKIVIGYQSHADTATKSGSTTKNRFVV
# PCMT1 1-227 PCMT (domain begin residue: 1, domain end residue: 227), P22061, sequence (P22061 whole entry): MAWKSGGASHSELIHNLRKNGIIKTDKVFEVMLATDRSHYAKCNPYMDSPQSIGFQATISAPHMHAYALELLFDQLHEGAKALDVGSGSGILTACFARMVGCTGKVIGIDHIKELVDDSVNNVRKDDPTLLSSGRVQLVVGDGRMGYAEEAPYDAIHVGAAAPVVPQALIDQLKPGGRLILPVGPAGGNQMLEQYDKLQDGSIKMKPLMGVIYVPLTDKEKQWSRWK
binder,measurement,setting,value
SSGSSTRPMRVTRAPT,phage ELISA signal ratio,[1],4.01
MEMGTQTYKWQEWAFV,phage ELISA signal ratio,[2],31.3
EFFIPKEFYWDRVQDV,phage ELISA signal ratio,[3],26.6
EHIQGHAPLLWEVLHS,phage ELISA signal ratio,[4],10.8
same,phage ELISA signal ratio,[5],10.8
SDHTHWQLIQWDGWML,phage ELISA signal ratio,[6],11.6
WGAGVFLVADPQMEVV,phage ELISA signal ratio,[7],5
WTWDSEMGIWTLANDI,phage ELISA signal ratio,[1],20.4
same,phage ELISA signal ratio,[8],20.4
TQTLILDMDNMKFMTT,phage ELISA signal ratio,[2],36.6
TMTDATLFEVPSYWIT,phage ELISA signal ratio,[2],31.9
TEMYEWMADATTNTMW,phage ELISA signal ratio,[2],28
STQTDSNWKMMPDGTV,phage ELISA signal ratio,[2],34.5
PWGPYQSFSELDIKHE,phage ELISA signal ratio,[6],17.3
DIFPTYQHFMQQYSSE,phage ELISA signal ratio,[2],30.3
VGVYSLQDEPQKRVVV,phage ELISA signal ratio,[7],6.15
VWVAWSWMHSVQMEAD,phage ELISA signal ratio,[1],12.3
same,phage ELISA signal ratio,[8],12.3
GIGFEWVHDGWWPMWT,phage ELISA signal ratio,[9],13.8
QQGIGVFQDWFNHGLI,phage ELISA signal ratio,[7],9.64
EEWKPHPEEGMGVFLV,phage ELISA signal ratio,[7],13
QYVEEGSWYMLHMYLT,phage ELISA signal ratio,[4],17.4
VTDNAWPYPPVAVSQH,phage ELISA signal ratio,[10],7.69
TQVWPDDWWALGNYYE,phage ELISA signal ratio,[2],32
SQQWSTHYPTFFELML,phage ELISA signal ratio,[11],3.25
PWSWFTYREQLETENV,phage ELISA signal ratio,[12],20.1
HADLQGLGVFEWQEPV,phage ELISA signal ratio,[7],12.6
TMTPWDWPIYQGESEH,phage ELISA signal ratio,[2],25.7
GQTEFVYKQMPVSGAR,phage ELISA signal ratio,[2],33
VQWQDQYPTFYAEMSK,phage ELISA signal ratio,[11],8.22
HWWQDNQGYVWFQVEQ,phage ELISA signal ratio,[6],5.34
